About 83,000 compounds went through this panel and 20% of them were active in at least one assay; those are over-represented in the sample as a whole.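 How to read the values: 0–100, growth inhibition (40 = 60% inhibited); 0, no net growth; -100 to 0, cell death (-40 = 40% of starting cells died; -100 = all dead).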 A number with no mark means an inactive call. Calls of active or inactive are those of the source.

This assay concerns ACHN renal. The assay can be described thus: NCI-60 one-dose screen, 48 h (100 = growth as untreated, 0 = no growth, -100 = all killed). The note with it: 10 µM unless noted. On the procedure:
Growth inhibition of the ACHN human tumor cell line is measured as a screen for anti-cancer activity. Cells are grown in 96 well plates and exposed to the test compound for 48 hours. Compounds are tested at a single concentration, which is 10^-5 M for most compounds. The reported endpoint is percent growth (GI% or GIPRCNT), where numbers from 0 - 100% represent growth inhibition, and numbers from -100% - 0 represent cell death. For example, a value of 40 represents 60% growth inhibition. A value of 0 means no net growth occurred over the course of the experiment. A value of -40 indicates 40% of cells at the beginning of the experiment died by the end of the experiment. A value of -100 means all cells are dead at the end of the experiment.
NCI-60 Human Tumor Cell Lines Screen was performed using the standard one-dose NCI protocol, which is described in more detail at https://dtp.cancer.gov/discovery_development/nci-60/default.htm.
Compounds with GIPRCNT values below 10 were considered active. Activity score was based on GIPRCNT using the following formula: […]
Score is 0 for GIPRCNT values of 100 or above, 50 for GIPRCNT values of 0, and 100 for GIPRCNT values of -100.
With `COc1ccc2c(c1)C(=Nc1cc(OC)c(OC)c(OC)c1)C(=O)N2`, the growth was 88.5%.
`COc1ccc(NC(=O)c2ccccc2-c2ccccc2)c(C(N)=O)c1`: the growth is 40.4%.
Next, `COc1cccc(/C=N/Nc2nc3ccccc3s2)c1OC`: 79.7%; `CC(=O)N1N=C(c2ccc3c(c2)OCO3)CC1c1c(C)nn(-c2ccccc2)c1N(C)Cc1ccccc1` (stereo not given): 81.3%.
Regarding `Cc1ccccc1NC(=O)N/C(N)=N/c1nc2ccccc2s1`, the growth is 39.2%.
In the case of `O=C1NC(=O)/C(=C/c2ccc(Cl)cc2Cl)N1`, the growth is 109%.
The figure for `CCC(=O)Nc1cc2c(cc1Cl)-c1ccccc1C2` is 87.1%; for `COc1ccc(-c2ccc(O)c(C(=O)/C=C/c3cc(OC)c(OC)c(OC)c3)c2)cc1` it is 85.7%; for `Cc1ccc(S(=O)(=O)N2CCN(C(=O)CSc3nc4ccc(C)cc4[nH]3)CC2)cc1` it is 113%.
As for `CCN1CC2=C(Nc3nc(SC)[nH]c(=O)c3C2c2cc(OC)c(OC)c(OC)c2)/C(=C/c2cc(OC)c(OC)c(OC)c2)C1` (stereo not given), the growth is 87.9%.
Next, `Nc1ccc(Oc2c(F)c(F)c(Oc3ccc(N)cc3)c(F)c2F)cc1`: 93.5%; `CCc1nn2c(-c3ccc(Cl)cc3C)c(-c3cc(OC)c(OC)c(OC)c3)nc2s1`: 76.7%.
As to `O=C1NCCc2c1noc2-c1ccccc1`, the growth was 106%.
Take `O=C(Nc1ccccc1)P(=O)(O)c1ccccc1`: the growth is 93.9%.
On to `Cc1ccc(NC(=O)c2sc3nc4c(cc3c2N)C(=O)CCC4)cc1`, for which the growth is 89.9%.
Next, `CCN(CC)CCSc1ncnc2c1cnn2-c1ccc(S(N)(=O)=O)cc1`: 92.2%; `CSc1nc(N)c2c(n1)N(C)C=NS2(=O)=O`: 99%; `Cc1ccc(C2=NNC(c3sc(Cl)nc3Cl)C2)cc1` (stereo not given): 112%.
Turning to `N=C1c2nc3n(c2C(=O)c2nc4n(c21)CCCCC4)CCCCC3`, the growth is 105%.
Next, `C=CCN(/C=C/CN(CC=C)CC=C)CC=C`: 93.2%.
Next, `CC(=O)N1N=C(c2ccc(Nc3ccnc4cc(Cl)ccc34)cc2)CC1c1ccc(Cl)cc1` (stereo not given): 34.1%; `c1ccc(Nc2ccc(Nc3nc(-c4ccccc4)nc4ccccc34)cc2)cc1`: 81.3%.
The figure for `CCN(CC)c1ccc(C(=C2C=CC(=[N+](CC)Cc3cccc(S(=O)(=O)O)c3)C=C2)c2ccc(N(CC)Cc3cccc(S(=O)(=O)O)c3)cc2)cc1` is 77.3%; for `CCCCCCCCCCCCCCCCNC(=O)Nc1ccc2ccccc2c1` it is 108%.
As for `C[C@@H]1[C@H]2[C@H](C=C3[C@@H]4CC[C@H]5Cc6nc7c(nc6C[C@]5(C)[C@H]4C[C@@H](O)[C@@]32C)C[C@@H]2CC[C@H]3C4=C[C@@H]5O[C@@]6(CC[C@](C)(CO)O6)[C@@H](C)[C@@]5(O)[C@@]4(C)[C@H](O)C[C@@H]3[C@@]2(C)C7)O[C@]12CCC(C)(C)O2`, the growth is 42.5%.
Next, `CC(=O)N1N=C(c2ccc(Cl)cc2)CC1c1c(C)nn(-c2ccccc2)c1N(C)Cc1ccccc1` (stereo not given): 90.9%; `CN[C@@H]1C(OC2[C@H](O[C@H]3[C@H](O)[C@@H](O)[C@H](N=C(N)N)[C@@H](O)[C@@H]3N=C(N)N)OC(C)[C@]2(O)CO)OC(CO)C(O)C1O` (stereo not given in full): 114%.
Take `COc1ccc(/C=C/C(=O)c2cccc(NS(C)(=O)=O)c2)cc1`: the growth was 93.4%.
Next, `N#CC(C#N)C(C#N)C#N`: 107%; `Cc1cc(C)nc(NS(=O)(=O)c2ccc(Nc3nc4nc(SCc5ccccc5)nc(-c5ccc(O)cc5)c4c(=O)[nH]3)cc2)n1`: 104%; `O=C1/C(=C/c2cccc(Cl)c2)CCc2ccccc21`: 103%.
As for `N#Cc1ccc(-c2csc(Nc3ccc4nc5n(c(=O)c4c3)CCC5)n2)cc1`, the growth was 108%.
The figure for `Cc1cc2ccccn2c1C(=O)c1ccc(C(=O)c2ccccc2)cc1` is 93%; for `CCCc1n(Cc2ccc3ccccc3c2)cc[n+]1Cc1ccc2ccccc2c1` it is 42.3%; for `c1ccc(CN=C(NCc2ccccc2)NCc2ccccc2)cc1` it is 73.1%.
The figure for `COc1cnc2c(c1)C(=O)c1c-2n(CCCn2ccnc2)c(=O)c2cc(F)ccc12` is -72.6% (active); for `Fc1ccccc1C1c2ccccc2-c2nccn21` (stereo not given) it is 112%.
Next, `Cn1ccnc1C(=O)/C=C/c1ccc(C(=O)Nc2nc3ccccc3[nH]2)cc1`: 49.3%.
Turning to `O=C(CNC(=O)c1cccc2ccccc12)Nc1ccccc1Oc1ccc(O)cc1`, the growth is 43.8% [5 µM].
The figure for `NS(=O)(=O)c1cc2c(cc1Cl)NC=NS2(=O)=O` is 98.9%.

Values taken from PubChem BioAssay (NCI).
